Assay outcomes (PubChem)
In the library only some 9.2% were active in any assay of this set; here they are far more common.
FLuc counter = firefly luciferase modulation, counter-screen for miR-21 project; purified FLuc, Km substrates, luminescence inhibition; Potency, µM (top dose mostly 57.5 µM), for inactives: top-dose activity change, negative = inhibition, actives largely listed as inhibitors; P08659; 360,000 compounds, 6.9% hits;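 further: plate controls were vehicle for no effect and reference inhibitor for full effect; nearly all actives have a fitted effect of over 55% in size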
Target sequence (P08659 whole entry, looked up): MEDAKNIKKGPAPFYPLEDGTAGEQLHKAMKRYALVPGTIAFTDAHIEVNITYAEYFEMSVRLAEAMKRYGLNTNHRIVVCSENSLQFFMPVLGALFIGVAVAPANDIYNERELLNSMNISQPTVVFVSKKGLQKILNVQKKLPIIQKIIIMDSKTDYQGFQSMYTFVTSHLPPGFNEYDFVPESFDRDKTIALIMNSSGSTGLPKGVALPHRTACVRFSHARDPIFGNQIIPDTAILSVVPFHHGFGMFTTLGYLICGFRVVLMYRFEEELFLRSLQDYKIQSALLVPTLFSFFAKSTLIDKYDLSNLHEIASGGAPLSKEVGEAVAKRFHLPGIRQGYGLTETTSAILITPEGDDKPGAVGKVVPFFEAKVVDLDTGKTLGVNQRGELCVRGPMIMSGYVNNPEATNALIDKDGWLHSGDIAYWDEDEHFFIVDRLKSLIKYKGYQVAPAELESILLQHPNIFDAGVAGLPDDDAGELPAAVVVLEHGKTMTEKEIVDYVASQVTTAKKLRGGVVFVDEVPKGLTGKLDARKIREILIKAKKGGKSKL
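Purified P. pyralis luciferase, 10 nM final, with Km-level 10 uM D-luciferin and 10 uM ATP in 50 mM Tris acetate pH 7.5, 10 mM Mg acetate, 0.01% Tween-20, 0.05% BSA; 6-point qHTS titration about 60 µM downward; luminescence read.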
SMN2 splice enh = SMN2 splice variant enhancement; 210,000 compounds, 2.8% hits; Potency, µM (top dose mostly 46.1 µM), inactives show at the top dose activity change, positive = activation, hits mostly activators; HEK293 SMN2-luciferase splicing reporter, luminescence, 30-36 h; further: % of control where 0% means no effect; nearly all actives have a fitted effect of over 55% in size
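HEK293 cells carry an SMN2 minigene-luciferase reporter in which exon 7 inclusion puts luciferase in frame. Cells were seeded at 2000 cells/well, attached for 10-12 hours, then exposed to compounds for 30-36 hours at 37C before ONE-Glo luminescence.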
ELG1 DNA repair = inhibitors of ELG1-dependent DNA repair in HEK293T cells | Potency, µM (highest dose often 46.1 µM), inactives show at the highest dose activity change, negative = inhibition, usual class: inhibitors | 330,000 compounds, 2.3% hits | HEK293T ELG1-luciferase reporter, luminescence, 16 h; DNA damage induced by 5-fluorouridine | AID 504467; further: on the % scale 0 is the no-effect control and ±100 the full control effect; nearly all actives have a fitted effect of over 55% in size
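Step one: seed 2,000 cells per well. Step two: pin-transfer compound or DMSO alongside 5-fluorouridine. Step three: incubate 16 hr, 37 °C, 5% CO2. Step four: add ONE-Glo, wait 30 min, read luminescence.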
ELG1 genotoxic = induces genotoxicity in HEK293T cells with luciferase-tagged ELG1 | HEK293T ELG1-luciferase reporter, luminescence, 16 h | Potency, µM (series often up to 46 µM), without a hit: top-dose activity change, positive = activation, usual class: activators | 330,000 compounds, 1.3% hits | AID 504466; further: % of control where 0% means no effect; nearly all actives have a fitted effect of over 60% in size
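DMSO vehicle served as control against compound-treated ELG1-luciferase HEK293T cells; exposure lasted 16 hr at 37 °C and 5% CO2, followed by ONE-Glo luminescence detection after 30 min.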
Rab9 promoter act = activators of Rab9 promoter. 320,000 compounds, 2.8% hits. Potency, µM (titrated, usually from 9.22 µM), without a hit: top-dose activation, negative = inhibition, usual class: activators. Huh7 Rab9 promoter-luciferase reporter, luminescence, 24 h; further: % of control where 0% means no effect; nearly all actives have a fitted effect of over 60% in size
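Steps: seed 1500 Huh7 Rab9-luc cells per well, rest 2 h at 37 °C; add compound in DMSO; incubate 24 h; add luciferase reagent, 10 min ambient; read luminescence.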
NPC1 promoter act = NPC1 promoter activation | Huh7 NPC1 promoter luciferase reporter, 24 h | 320,000 compounds, 2.4% hits | Potency, µM (series often up to 9.22 µM), inactives show at the highest dose activation, usual class: activators; further: % of control where 0% means no effect; nearly all actives have a fitted effect of over 60% in size
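Huh7 cells stably carrying NPC1 promoter–luciferase, plated in Opti-MEM with 10% FBS for 2 h, were exposed to compound in DMSO for 24 h at 37 °C; luciferase reagent was added for 10 min and luminescence read.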
Active calls of the source: *; ? = inconclusive; . = no result shown; [ ] = remark or other dose. The call rests on the fitted dose curve; in most records, active means well fitted curve in the direction sought with a large enough effect; inconclusive means small, poorly fitted or top-dose-only effect, or another doubt; inactive means no such curve, though single readings can be large; an effect the other way counts as inactive or inconclusive. Potency means the concentration at half of the fitted maximal effect.

SMILES	FLuc counter	SMN2 splice enh	ELG1 DNA repair	ELG1 genotoxic	Rab9 promoter act	NPC1 promoter act
CCOC(=O)c1sc(NC(=O)COc2ccccc2Cl)c(C(=O)OCC)c1C	1%	1%	.	.	.	.
CC[C@@]1(O)CC2CN(CCc3c([nH]c4ccccc34)[C@](C(=O)OC)(c3cc4c(cc3OC)N(C)C3[C@@](O)(C(=O)OC)C(OC(C)=O)[C@]5(CC)C=CCN6CC[C@@]43C65)C2)C1 (stereo not given in full)	.	-8%	.	.	.	.
Cc1ccc(O)c(NC(=O)c2cc(-c3ccc(F)cc3)on2)c1	-13%	?	?	8%	27%	?
O=C(O)/C=C/C(=O)Nc1ccc2c(c1)C(=O)c1ccccc1C2=O	17µM*	.	?	9%	13%	5%
COc1cc2cc(CN(Cc3cccs3)C(=S)Nc3cccc(C)c3)c(=O)[nH]c2cc1OC	-1%	-10%	7.3µM*	-8%	-10%	-1%
Cc1cccc(NC(=O)c2cnccn2)c1	-18%	.	15%	?	17%	20%
CCN(CC(=O)N1CCOCC1)S(=O)(=O)c1ccccc1	-1%	.	-2%	3%	4%	-4%
CC1CCc2c(sc(NC(=O)c3ccc(Cn4cc([N+](=O)[O-])cn4)o3)c2C#N)C1 (stereo not given)	13µM*	3%	13%	1%	7%	9%
CCOC(=O)C1CCN(C(=O)COC(=O)C2CCN(S(=O)(=O)c3ccc(C)c(C)c3)CC2)CC1	0%	.	-12%	-3%	-4%	-4%
CC(C)(C)NC(=O)CSc1nc2ccc(NC(=O)CSc3nnnn3Cc3ccccc3)cc2s1	?	-93%	2.9µM*	-12%	-14%	-9%
COC(=O)CN1C(=O)CSc2ccc(S(=O)(=O)Nc3cccc(C)c3)cc21	-13%	.	.	.	.	.
CCS(=O)(=O)c1ccc2oc(Nc3ccc(OC)c(OC)c3)nc2c1	-18%	.	9%	12%	5%	9%
CN(C)S(=O)(=O)c1cccc(NC(=O)COC(=O)/C=C/c2ccc3c(c2)OCO3)c1	12µM*	6%	-10%	10%	5%	-1%
N/C(=N\OC(=O)C12CC3CC(CC(C3)C1)C2)c1ccccc1	4.8µM*	1%	16%	11%	1%	16%
C=CC[C@@H](CC(=O)N[C@H](CO)Cc1ccccc1)C(=O)N[C@H](COC(=O)[C@@H](CC=C)Cc1ccc(F)cc1)Cc1c[nH]c2ccccc12	.	.	21µM*	-7%	.	.
O=c1c2c(nc3cc(-c4ccccc4)[nH]n13)CCS2	9.5µM*	?	?	?	2.8µM*	4µM*
CCOC(=O)C1CCN(c2ccc(-c3cccs3)nn2)CC1	0.76µM*	.	?	?	4%	22%
CCc1nn2c(=O)cc(COC(=O)Cc3ccccc3)nc2s1	6%	.	.	.	.	.
C/C=C/c1ccc(OC(C)[C@@H](O)c2ccc(O)c(OC)c2)c(OC)c1 (stereo not given in full)	.	-10%	.	.	.	.
CCOP(=O)(OCC)C(NC(=O)NS(=O)(=O)c1ccc(C)cc1)c1ccccc1 (stereo not given)	2%	.	15%	15%	7%	1%
O=C(CN1CCN(CC(=O)Nc2ccccc2Cl)CC1)Nc1ccc2c(c1)OCCO2	-1%	-7%	?	-7%	-1%	-5%
CCOc1ccccc1-c1nc(-c2ccc(C)nc2OC)no1	9.5µM*	?	?	?	3.2µM*	4.5µM*
Cc1ccc(-n2nc(CO)c(C(=O)NCCCCc3ccccc3)n2)cc1	6%	21%	.	.	.	.
Cc1ccccc1C(=O)Nc1nc2nc(-c3ccccc3)cc(=O)n2[nH]1	?	-3%	.	.	.	.
Cc1ccccc1NC(=O)c1onc2c1CCCC2	6µM*	?	?	?	2.5µM*	4.5µM*
SMILES	FLuc counter	SMN2 splice enh	ELG1 DNA repair	ELG1 genotoxic	Rab9 promoter act	NPC1 promoter act
O=C(CCc1nnc(CCCc2ccccc2)o1)NC(C1CC1)C1CC1	12µM*	14µM*	?	21µM*	2.8µM*	?
Cc1cc(S(=O)(=O)N(Cc2ccc(C(C)C)cc2)CC2CCCO2)ccc1-n1cnnn1 (stereo not given)	4%	-50%	16µM*	-21%	-10%	-5%
CC(=O)Nc1ccc2nc(SCc3ccccc3)sc2c1	13µM*	.	.	.	.	.
COc1ccc(NC(=O)CCS(=O)(=O)c2nc(-c3cccs3)cc(C(F)(F)F)n2)cc1OC	6%	?	.	.	.	.
CCCN(CC(=O)Nc1ccccc1C)C(=O)CCN1C(=O)c2cccc([N+](=O)[O-])c2C1=O	-2%	.	0%	0%	-2%	-2%
Cc1ccc(C2=Nc3ccccc3NC(c3ccncc3)=N2)cc1	-9%	0%	.	.	.	.
COc1ccc(-c2csc(NC(=O)C3CCN(c4ncnc5sc(C)c(C)c45)CC3)n2)cc1OC	-2%	.	5.2µM*	-11%	-36%	-37%
Cc1ccc(C)c(NC(=O)Cn2c(=O)n(Cc3ccco3)c(=O)c3oc4ccccc4c32)c1	-6%	.	.	.	.	.
CC1=NNC(=O)C1CC(=O)N/N=C/C(C)=C/c1ccccc1 (stereo not given)	?	16%	25%	3%	-1%	-2%
CCc1ccccc1N(C)C(=O)c1cnc(N2CCOCC2)c2ccccc12	0%	.	.	.	.	.
O=C(c1cc(Cl)cc(Cl)c1)N1CCN(c2cc(C(F)(F)F)nc3ccccc23)CC1	-1%	.	21µM*	-8%	-6%	-3%
O=C(COC(=O)c1ccco1)Nc1ccc2c(c1)OCO2	?	12%	6%	0%	-1%	-1%
CCN1C(=O)S/C(=C\c2ccc(N3CCOCC3)cc2C)C1=O	2.7µM*	.	?	?	2µM*	2µM*
Cc1ccc(C(=O)O/N=C(\N)c2ccccn2)c(C)c1	0.021µM*	.	?	-17%	?	0.032µM*
O=C(NCCCn1ccnc1)c1cc(-c2ccc(Cl)cc2)nc2ccccc12	24µM*	1%	0%	-13%	-5%	0%
Nc1ccccc1Nc1cc(-c2cccc(Cl)c2)nn1-c1ccccc1	27µM*	12%	?	1%	3%	6%
Cc1ccccc1C(=O)NC1CCCCCCC1	12µM*	.	?	16µM*	2.5µM*	2.8µM*
Cc1cccc(N=Nc2c(C)[nH]n(C(N)=S)c2=O)c1C	12µM*	?	?	?	4µM*	?
Cc1cccc(N/N=C2/COC(C)(C)CC2=O)c1	8.5µM*	18µM*	?	?	3.2µM*	3.2µM*
CC(CCc1ccccc1)NC(=O)c1ccccc1 (stereo not given)	-1%	-13%	14%	3%	0%	5%
COc1ccc(Cl)cc1NC(=O)CN(C)C(=O)CCSc1ccc(C)cc1	19µM*	.	?	0%	-8%	1%
CCC(=O)Nc1cccc(NC(=S)NC(=O)c2cccc(C)c2)c1	?	11µM*	?	?	1.6µM*	3.2µM*
O=C1CC(c2ccccc2)Oc2cc(O)cc(O)c21 (stereo not given)	17µM*	.	?	?	14%	21%
CCOc1ccc(N=C2NC(=O)S/C2=C\c2ccc(N(C)C)cc2)cc1	12µM*	11µM*	?	?	?	4.5µM*
